Tests used:
[1] = tested on: P. falciparum NF54-pfs16-GFP early (I-III) stage gametocytes; experiment: relative % inhibition of viable gametocyte number; higher = more gametocytocidal; conditions: stage: early (I-III) gametocyte, incubation 72 h
How it was run: (§1)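 Relative inhibition was normalised to in-plate vehicle and positive-control wells, with viable gametocytes defined on confocal images as elongated GFP objects whose MitoTracker Red signal exceeded a cut-off. NF54 pfs16-GFP gametocytes, magnet-isolated at early (I/IIa, day 2) or late (day 8) stage, were plated at 10% parasitaemia, 0.1% haematocrit with compound at 5 or 0.5 µM. Plates were incubated 72 h at 37°C, 5% CO2, 5% O2, then stained overnight.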

[2] = tested on: P. falciparum NF54-pfs16-GFP late (IV-V) stage gametocytes; experiment: as above; conditions: stage: late (IV-V) gametocyte, incubation 72 h
How it was run: as §1

CC(C)=CCN1CCC(C(=O)Nc2ccc(-c3nc4ccccc4[nH]3)cc2)CC1 was tested, and the relative % inhibition ([1]; 0.5 µM) was 3.42%, the relative % inhibition ([1]; 5 µM) was 74.1% and the relative % inhibition ([2]; 0.5 µM) was 16.4%. For the same molecule, the relative % inhibition ([2]; 5 µM) was -15.7%.

With CC(C)CNC(=O)c1c(N)n(CCc2ccccc2F)c2nc3ccccc3nc12 the relative % inhibition ([1]; 0.5 µM) was -1.27%, the relative % inhibition ([1]; 5 µM) was 3.8% and the relative % inhibition ([2]; 0.5 µM) was 3.01%. The relative % inhibition ([2]; 5 µM) was 8.27%.

O=C(Cc1ccccc1)NC(c1ccc(Cl)cc1)c1c(O)ccc2ccccc12 (centres undefined) gave a relative % inhibition ([1]; 0.5 µM) of 14.2%, a relative % inhibition ([1]; 5 µM) of 104% and a relative % inhibition ([2]; 0.5 µM) of 1.94%. The relative % inhibition ([2]; 5 µM) was 27.6%.

Molecule Cc1ccc(Cl)cc1N1CCN(CCCNC(=O)C2CCN(c3nc4ccccc4[nH]3)CC2)CC1 has a relative % inhibition ([1]; 0.5 µM) of 20%, a relative % inhibition ([1]; 5 µM) of 66% and a relative % inhibition ([2]; 0.5 µM) of 28.3%. For the same molecule, the relative % inhibition ([2]; 5 µM) was -3.06%.

COc1cc(-c2nc(-c3ccc(Sc4ccccc4)cc3)c(-c3ccccc3)[nH]2)cc(OC)c1O gave a relative % inhibition ([1]; 0.5 µM) of 27%, a relative % inhibition ([1]; 5 µM) of 86.1% and a relative % inhibition ([2]; 0.5 µM) of 3.44%. It also gave a relative % inhibition ([2]; 5 µM) of -21%.

FC(F)(F)c1cccc(CNC2CCN(CCc3ccccc3)CC2)c1 gave a relative % inhibition ([1]; 0.5 µM) of -2.89%, a relative % inhibition ([1]; 5 µM) of 82.2% and a relative % inhibition ([2]; 0.5 µM) of 1.32%. It also gave a relative % inhibition ([2]; 5 µM) of -17.4%.

Work on O=C(NNc1cc(N2CCCC2)nc(N2CCCC2)n1)c1ccccc1 yielded a relative % inhibition ([1]; 0.5 µM) of -9.28%, a relative % inhibition ([1]; 5 µM) of -5.49% and a relative % inhibition ([2]; 0.5 µM) of 10.9%. The relative % inhibition ([2]; 5 µM) was 16.3%.

In the case of CCCN(CCC)CC(O)COc1ccccc1C(=O)Nc1ccccc1 (centres undefined), the relative % inhibition ([1]; 0.5 µM) is reported as 22.5%, the relative % inhibition ([1]; 5 µM) is reported as 101% and the relative % inhibition ([2]; 0.5 µM) is reported as 34.9%. For the same molecule, the relative % inhibition ([2]; 5 µM) was 65.1%.

Cc1c(C)n(Cc2ccc(F)cc2)c2ccc(C(=O)NCc3ccco3)cc12 gave a relative % inhibition ([1]; 0.5 µM) of 19.2%, a relative % inhibition ([1]; 5 µM) of -8.91% and a relative % inhibition ([2]; 0.5 µM) of 16.9%. The relative % inhibition ([2]; 5 µM) was 21.7%.

c1ccc(CNc2nc(Nc3ccccc3)nc3ccccc23)cc1 gave a relative % inhibition ([1]; 0.5 µM) of 65.9%, a relative % inhibition ([1]; 5 µM) of 97% and a relative % inhibition ([2]; 0.5 µM) of 57.9%. The relative % inhibition ([2]; 5 µM) was 86.1%.

With Cc1cc(N2CCCC2)nc(Nc2ccc(NC(=O)CCc3ccccc3)cc2)n1 the relative % inhibition ([1]; 0.5 µM) was 53.7%, the relative % inhibition ([1]; 5 µM) was 89.6% and the relative % inhibition ([2]; 0.5 µM) was 6.75%. For the same molecule, the relative % inhibition ([2]; 5 µM) was 21%.

For O=c1nc(C=Cc2ccc(Br)cc2)oc2ccccc12, the relative % inhibition ([1]; 0.5 µM) was 10.7%, the relative % inhibition ([1]; 5 µM) was -18.8% and the relative % inhibition ([2]; 0.5 µM) was 4.47%. For the same molecule, the relative % inhibition ([2]; 5 µM) was 101%.

CCOc1ccccc1CN1CCc2nc3cc(C(C)(C)C)nn3c(O)c2C1 showed a relative % inhibition ([1]; 0.5 µM) of -6.1%, a relative % inhibition ([1]; 5 µM) of -4.88% and a relative % inhibition ([2]; 0.5 µM) of 66.3%. It also gave a relative % inhibition ([2]; 5 µM) of 76.6%.

With COc1ccc(C)c2sc(N(Cc3cccnc3)C(=O)c3ccc(C#N)cc3)nc12 the relative % inhibition ([1]; 0.5 µM) was 11.9%, the relative % inhibition ([1]; 5 µM) was 35.9% and the relative % inhibition ([2]; 0.5 µM) was -23.5%. For the same molecule, the relative % inhibition ([2]; 5 µM) was 7.81%.

Molecule CC(C)(C)c1ccc2c(c1)CN(Cc1ccc(Cl)cc1)CO2 has a relative % inhibition ([1]; 0.5 µM) of 9.71%, a relative % inhibition ([1]; 5 µM) of 98.4% and a relative % inhibition ([2]; 0.5 µM) of 27.3%. The relative % inhibition ([2]; 5 µM) was 54.6%.

CCN1CCN(Cc2ccc(NC(=O)c3cc4ccc5cccnc5c4[nH]3)cc2)CC1 was tested, and the relative % inhibition ([1]; 0.5 µM) was 21.1%, the relative % inhibition ([1]; 5 µM) was 59.1% and the relative % inhibition ([2]; 0.5 µM) was -6.9%. For the same molecule, the relative % inhibition ([2]; 5 µM) was 3.45%.

Source: the supplement of paper PMC3842684
